Our source for the Potency, max response and activation values is PubChem BioAssay (NCATS).

Inconclusive results are not listed. Activity calls are given as the source filed them. Unless noted, the call rests on the fitted dose curve; in most records, active means well fitted curve in the direction sought with a large enough effect; inconclusive means small, poorly fitted or top-dose-only effect, or another doubt; inactive means no such curve, though single readings can be large; an effect the other way counts as inactive or inconclusive. Bounds are passed on as bounds.

Assay [1] can be described thus: Cell Viability - HepG2 (AID 433; calls by dose curve;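 further: potency means the concentration at half of the fitted maximal effect; cells exposed to compound for 40 hours; potency for ATP loss meaning cytotoxicity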). As to conditions: qHTS. The method in brief:
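Read-out is luciferase-based quantitation of cellular ATP as a measure of viable HepG2 cells after 40 h treatment at 37 °C. Signal decrease is scaled between DMSO-only and 100 uM tamoxifen controls, with AC50 fitted by the Hill equation.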
On the technique in general: Quantitative high-throughput screening tests each substance at several concentrations.

Assay [2] in a line: Cell Viability - Mesenchymal (AID 546).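 Further: cells exposed to compound for 40 hours before reading.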 As to conditions: mesenchymal cells viability, qHTS; activity change, negative = cytotoxicity: at 91.7 µM (top of the series). The method in brief:
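In this qHTS cytotoxicity format, glomerulus-derived human mesenchymal kidney cells received compound for 40 hr, then luciferase-based ATP quantitation. Concentration-response data were fitted with the Hill equation.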

Assay [3] in a line: Cellular Toxicity (caspase-3) Jurkat (AID 655).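 Further: cells exposed to compound for 16 h at 37 °C before reading.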 Further: potency means the concentration at half of the fitted maximal effect. As to conditions: Jurkat caspase-3 activation, luminescence; caspase-3 activation: at 92.2 µM (top of the series), DMSO = 0%, tamoxifen = 100%. The essentials: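 5000 Jurkat cells/well; compound 16 hr, 37 °C; Caspase-Glo 3/7 added, 20 min RT; luminescence read. Norm: DMSO = 0%, tamoxifen 100 uM = 100%. AC50, Hill model.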
The nature of assay [4]: Cell Viability - LYMP1-002 - Assay at 16 hr (AID 948). Further: potency means the concentration at half of the fitted maximal effect.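 On activity change, negative = cytotoxicity: 0% = DMSO alone and full effect = 92 µM tetraoctylammonium bromide.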 The following applies: LYMP1-002 lymphoblastoid cell viability; series mostly up to 92.2 µM. The essentials:
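Seed 2500 LYMP1-002 cells per well in complete medium and hold 5 hr at 37 C. Add compound across a concentration series and incubate 16 hr at 37 C. Add CellTiter-Glo, wait 30 min at room temperature, read luminescence.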

Assay [5] in a line: Cell Viability - LYMP2-003 (AID 965).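 Further: cells exposed to compounds for 24 h before reading; 0% = DMSO only and full effect = 92 µM tetraoctylammonium bromide; nearly all actives have a fitted effect of over 50% in size.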 As to conditions: LYMP2-003 lymphoblastoid cell viability; series mostly up to 92.2 µM. The essentials: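 Seed 2500 lymphoblastoid cells/well; incubate 5 hr, 37 C; add compounds; incubate 24 hr, 37 C; add CellTiter-Glo, 30 min RT; read luminescence. AC50 from Hill fit.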
Assay [6] can be described thus: Cell Viability - LYMP2-011 (AID 969). Further: nearly all actives have a fitted effect of over 60% in size. Further: potency means the concentration at half of the fitted maximal effect. The following applies: LYMP2-011 lymphoblastoid cells viability; series mostly up to 92.2 µM. The method in brief:
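Cytotoxicity qHTS with ATP content as read-out: lymphoblastoid cells (2500/well) exposed to compound for 24 h at 37 C, then luciferase luminescence measured. Concentration-response data fitted with the standard Hill equation to give AC50.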

A short description of assay [7]: Cell Viability - LYMP2-013 (AID 970). Further: nearly all actives have a fitted effect of over 55% in size. Further: potency means the concentration at half of the fitted maximal effect. As to conditions: LYMP2-013 lymphoblastoid cells viability; series mostly up to 92.2 µM. The essentials:
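qHTS cytotoxicity: ATP-dependent luminescence (CellTiter-Glo, 30 min room temperature) read after 24 h compound exposure at 37 C of 2500 LYMP2-013 lymphoblastoid cells per well. Concentration-response fitted with Hill equation to give AC50.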

The nature of assay [8]: Cell Viability - LYMP2-021 (AID 974). Further: on the % scale 0 is the no-effect control and ±100 the full control effect; nearly all actives have a fitted effect of over 55% in size. The following applies: LYMP2-021 lymphoblastoid cells viability; series mostly up to 92.2 µM. The essentials:
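AC50 values come from Hill-equation fits to CellTiter-Glo luminescence (ATP content), read after 24 hour compound exposure at 37 C of 2500 LYMP2-021 lymphoblastoid cells/well; tetraoctylammonium bromide as positive control.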

Assay [9] is described as follows: Cell Viability - LYMP2-002 (AID 977).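 Further: plate controls were DMSO only for no effect and 92 µM tetraoctylammonium bromide for full effect.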 The following applies: LYMP2-002 lymphoblastoid cell viability, qHTS; series mostly up to 92.2 µM. The method in brief: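 In this qHTS viability screen, 2500 human lymphoblastoid cells per well receive compound for 24 hr at 37 C, and luciferase-based ATP luminescence gives the viability signal. Tetraoctylammonium bromide serves as positive control.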

Assay [10] is described as follows: Cell Viability - LYMP2-008 (AID 980). Further: nearly all actives have a fitted effect of over 60% in size. Further: potency means the concentration at half of the fitted maximal effect. On activity change, negative = cytotoxicity: on the % scale 0 is the no-effect control and ±100 the full control effect. As to conditions: LYMP2-008 lymphoblastoid cell viability, qHTS; series mostly up to 92.2 µM. The method in brief:
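Cytotoxicity determined from ATP-dependent luciferase luminescence (CellTiter-Glo) following 24 h compound exposure of human lymphoblastoid LYMP2-008 cells at 37 C. Concentration-response data fitted to the Hill equation to give AC50.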

Assay [11] is described as follows: Cell Viability - LYMP2-012 (AID 982).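 Further: cellular ATP by luciferase luminescence where a drop means cytotoxicity; cells exposed to compound for one day before reading; nearly all actives have a fitted effect of over 55% in size.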 Further: potency means the concentration at half of the fitted maximal effect.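 On activity change, negative = cytotoxicity: 0% = DMSO only and full loss = 92 µM tetraoctylammonium bromide.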 The following applies: LYMP2-012 lymphoblastoid cell viability qHTS; series mostly up to 92.2 µM.
The nature of assay [12]: Cell Viability - LYMP2-014 (AID 983).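 Further: plate controls were DMSO only for no effect and 92 µM tetraoctylammonium bromide for full effect; nearly all actives have a fitted effect of over 50% in size.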 As to conditions: LYMP2-014 lymphoblastoid cells, viability qHTS; series mostly up to 92.2 µM. The method in brief:
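Intracellular ATP loss, read by luciferase luminescence, measures acute cytotoxicity after 24 h compound exposure of lymphoblastoid LYMP2-014 cells (2500/well, 37 C). Concentration-response data fitted to the Hill equation for AC50.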

Assay [13] is described as follows: Cell Viability - LYMP2-016 (AID 984). Further: on the % scale 0 is the no-effect control and ±100 the full control effect; nearly all actives have a fitted effect of over 55% in size. As to conditions: LYMP2-016 lymphoblastoid cell viability, qHTS; series mostly up to 92.2 µM. The essentials:
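Cells were seeded at 2500 per well and rested 5 hr before a 24 hr compound exposure at 37 C. Viability was then gauged as cellular ATP by luciferase luminescence, with AC50 values fitted to the Hill equation.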

A short description of assay [14]: Cell Viability - LYMP2-020 (AID 986). Further: nearly all actives have a fitted effect of over 55% in size. Further: potency means the concentration at half of the fitted maximal effect. The following applies: series mostly up to 92.2 µM. The essentials:
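Cytotoxicity in qHTS format: luminescent ATP readout from CellTiter-Glo after 24 h compound exposure at 37 C in complete medium. LYMP2-020 lymphoblastoid cells were seeded at 2500/well; concentration-response data fitted to the Hill equation for AC50.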

The nature of assay [15]: Cell Viability - LYMP2-024 (AID 988). Further: nearly all actives have a fitted effect of over 60% in size. Further: potency means the concentration at half of the fitted maximal effect.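 On activity change, negative = cytotoxicity: plate controls were DMSO only for no effect and 92 µM tetraoctylammonium bromide for full effect.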 As to conditions: LYMP2-024 lymphoblastoid cell viability; series mostly up to 92.2 µM. The method in brief:
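Cytotoxicity was taken as a decrease in ATP (CellTiter-Glo luminescence) after 24 hr compound exposure at 37 C of LYMP2-024 lymphoblastoid cells, 2500 cells/well. Concentration-response data were fitted to the Hill equation to give AC50.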

A short description of assay [16]: Cell Viability - LYMP2-026 (AID 989). Further: on the % scale 0 is the no-effect control and ±100 the full control effect; nearly all actives have a fitted effect of over 50% in size. The following applies: LYMP2-026 lymphoblastoid cell viability, qHTS; series mostly up to 92.2 µM. The essentials:
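Cytotoxicity read as ATP-dependent luminescence (CellTiter-Glo, 30 min room temperature) after 24 h compound treatment at 37 C. LYMP2-026 lymphoblastoid line seeded at 2500 cells/well; AC50 derived by standard Hill equation.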

A short description of assay [17]: Cell Viability - LYMP1-002 - Assay at 40 hr (AID 994).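 Further: 0% = DMSO only and full inhibition = 92 µM tetraoctylammonium bromide; nearly all actives have a fitted effect of over 60% in size.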 The following applies: LYMP1-002 lymphoblastoid cell viability; series mostly up to 92.2 µM. The method in brief: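 Cytotoxicity was read as loss of cellular ATP (CellTiter-Glo luminescence) after 40 hr compound exposure at 37 C of 2500 LYMP1-002 lymphoblastoid cells per well. Concentration-response data were fitted with the standard Hill equation to give AC50.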

Assay [18] is described as follows: qHTS assay for small molecule antagonists of retinoid X receptor alpha signaling (AID 588546; active means well fitted inhibition curve with a large enough effect in the signal ratio, with a control signal flat, not every such curve was filed as active; the % refers to the signal ratio;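 further: cells stimulated with 9-cis-retinoic acid as agonist; on the % scale 0 is the no-effect control and ±100 the full control effect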). As to conditions: HEK293T RXRa-UAS-bla, beta-lactamase ratio, antagonist mode; measured here: W530 green channel, cytotoxicity proxy. The method in brief: (§1)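 Beta-lactamase reporter inhibition, read as CCF4 fluorescence ratio (ex 405, em 460/530 nm) after 2 h at RT. HEK293T UAS-bla cells, 2500/well, were stimulated with 9-cis-RA at 500 or 100 nM final alongside test compound for 18 h at 37 C.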

Assay [19] deals with Retinoic acid receptor RXR-alpha (Homo sapiens) (UniProt P19793). The assay is described as above. The following applies: HEK293T RXRa-UAS-bla, beta-lactamase ratio, antagonist mode. The method in brief:
as §1

Assay [20] can be described thus: qHTS assay for environmental chemicals that activate the Aryl hydrocarbon Receptor (AhR) signaling pathway (AID 651777). Further: % of control where 0% means no effect; nearly all actives have a fitted effect of over 15% in size. As to conditions: 1A2-DRE human hepatoma cells, luciferase, 24 h; activation: stronger effect = higher value. The essentials:
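Measured luciferase activity, read 30 min after One-Glo addition at room temperature, from human hepatoma cells bearing a dioxin response element–CYP1A2 promoter reporter and exposed to compound for 24 hr at 37 C.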

Chain of Retinoic acid receptor RXR-alpha (Homo sapiens) (P19793 whole entry, looked up): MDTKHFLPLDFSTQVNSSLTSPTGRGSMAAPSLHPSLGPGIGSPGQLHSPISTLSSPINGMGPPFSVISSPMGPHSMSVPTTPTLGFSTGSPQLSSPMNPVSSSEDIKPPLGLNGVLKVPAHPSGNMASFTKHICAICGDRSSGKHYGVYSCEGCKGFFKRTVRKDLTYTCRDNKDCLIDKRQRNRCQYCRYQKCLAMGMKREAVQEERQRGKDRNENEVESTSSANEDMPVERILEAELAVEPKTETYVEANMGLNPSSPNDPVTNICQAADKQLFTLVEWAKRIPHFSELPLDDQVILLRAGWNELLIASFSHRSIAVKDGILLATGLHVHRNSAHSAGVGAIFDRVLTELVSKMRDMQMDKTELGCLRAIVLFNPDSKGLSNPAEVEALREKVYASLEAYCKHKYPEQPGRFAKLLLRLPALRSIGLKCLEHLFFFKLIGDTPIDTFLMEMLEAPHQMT

As to `c1ccc(Nc2cccc3ccccc23)cc1`, in assay [1], the Potency was > 92 µM (inactive). Further, the Potency result in assay [2], in assay [3], in assay [4], in assay [5], in assay [6] and in [7] was “inactive” each time. In addition, the Potency result in assay [8], in assay [9], in assay [10], in assay [11], in assay [12] and in assay [13] was “inactive” in each case. In addition, the Potency result in assay [14], in [15], in [16] and in assay [17] was “inactive” each time. In addition, the max response in assay [18] was 1.85%; in [19], -23.3% (inactive).
Turning to `O=C(Cl)c1ccc([N+](=O)[O-])cc1`, the Potency in assay [1] is > 92 µM (inactive). For the same molecule, the Potency result in assay [2], in assay [3], in [4], in [5], in [6] and in assay [7] was “inactive” in each case. Besides, the Potency entry in assay [8], in assay [9], in [10], in assay [11], in assay [12] and in assay [13] was “inactive” throughout. Moreover, the Potency result in assay [14], in assay [15], in [16] and in [17] was “inactive” each time. The max response in [18] is -4.54%; in [19], 11.8% (inactive).
On to `Clc1nc2ccccc2nc1Cl`, for which the Potency in assay [1] was > 92 µM (inactive). The Potency result in assay [2], in [3], in [4], in assay [5], in assay [6] and in assay [9] was “inactive” in each case. Besides, the Potency result in assay [10], in [12], in assay [13], in [16] and in [17] was “inactive” throughout. In addition, the max response in assay [18] is -14.8%; in [19] it was 31% (inactive). Moreover, the activation in [20] is 0.0222% (inactive).
In the case of `Nc1ccccc1O`, the Potency is > 92 µM (inactive) in assay [1] and 25.1 µM (active) in [3]. Also, the Potency result in assay [2], in assay [4], in assay [5], in [6], in assay [7] and in [8] was “inactive” each time. Besides, the Potency entry in [9], in assay [10], in [11], in assay [12], in assay [13] and in assay [14] was “inactive” each time. The Potency result in assay [15], in assay [16] and in assay [17] was “inactive” each time. Also, the max response in [18] was 21.2%; in assay [19], -7.25% (inactive).
For the molecule `NC(=O)Nc1nc2ccccc2[nH]1`, the Potency in assay [1] was > 92 µM (inactive). The Potency entry in assay [2], in [3], in assay [4], in assay [5], in assay [6] and in assay [7] was “inactive” in each case. The Potency result in [8], in assay [9], in [10], in assay [11], in assay [12] and in [13] was “inactive” throughout. In addition, the Potency entry in [14], in [15], in assay [16] and in assay [17] was “inactive” throughout. In addition, the values for the max response in assay [18] and in assay [19] were -1.95% and 1.58% (inactive), respectively. For the same molecule, the activation in assay [20] is 5.33% (inactive).
On to `C=CC(C)(O)CCCC(C)CCCC(C)CCCC(C)C` (stereo unspecified), for which the Potency in assay [1] is > 92 µM (inactive). Also, the Potency entry in assay [2], in assay [3], in [4], in assay [5], in [6] and in assay [7] was “inactive” each time. Also, the Potency result in assay [8], in assay [10], in assay [11], in assay [12], in [13] and in assay [14] was “inactive” each time. Also, the Potency result in assay [15], in assay [16] and in [17] was “inactive” each time. The max response in assay [18] was -10.2%; in assay [19], 7.39% (inactive). For the same molecule, the activation in assay [20] is -0.417% (inactive).
Consider `C/C=C1/C(=O)C[C@H]2[C@@H]3CCC4=CC(=O)CC[C@]4(C)[C@H]3CC[C@]12C`, for which the Potency in [1] is > 92 µM (inactive); in [4], 50.1 µM (active); in assay [6], 50.1 µM (active); in [7], 50.1 µM (active); in assay [10] it was 50.1 µM (active); in assay [11], 39.8 µM (active). The Potency in assay [14] and in [15] was 39.8 µM (active) each time. For the same molecule, in assay [5], the Potency result was “inactive”. In [20], the activation was 1.95% (inactive).
